# Test results from PubChem BioAssay AID1259376 (The Scripps Research Institute Molecular Screening Center, 2018).
# In all, about 4,700 compounds went through this assay and about 360 (7.7%) were called active.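 The calls were made as follows: active = inhibition above a cutoff derived from the DMSO control wells (cut at about 30% in these data); inactive = the rest.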 The sample as a whole holds a higher share of actives than the screen did.
# Test: bead signal artefacts at single dose – biochemical, AlphaScreen, triplicate, counter-screen for MITF inhibitor project (AID 1259376)
# Conditions: LysRS AlphaScreen counterscreen, signal interference, at 2.6 µM, active compounds read high
row,SMILES,inhibition
1,COc1ccccc1CN1CCN(C(=O)Cc2ccccc2)CC1,7.15% (inactive)
2,COc1cc(NC(=O)CCc2nc(C3=CCN(C)CC3)no2)cc(OC)c1OC,34.2% (active)
3,COc1cccc(CN2CCN(Cc3ccccc3F)CC2)c1,16.6% (inactive)
4,COc1ccc(CN2CCN(C(C)C)CC2)cc1,10.5% (inactive)
5,CCN1CCc2nc3ccccc3c(C(=O)O)c2C1,4.31% (inactive)
